We go through 21 compounds from PubChem BioAssay.

Values joined by “and” are separate entries in the source; they are usually repeats but may differ in a detail not shown here. Identical values can stand only once. Active and inactive are the calls of the source.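 How the source made its calls, unless noted: active means mean z-score across replicates of 1.96 or higher in either the MELAS or the Rieske mutant cell line; inactive means the rest.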

Test [1] in a line: sensitizers of A549 cells to miR-34 induction, primary screen, imaging, A549 dox-inducible miR-34, nuclei and caspase counts (AID 1347080;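 active means compounds whose cell count with miR-34 switched on is under 0.7 times the count with it off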). Particulars: A549 miR-34 inducible, Hoechst nuclei count, 48 h.
Test [2] in a line: survival rescue of mitochondrial mutant cells in low glucose, primary screen, MELAS cybrids, Rieske KO mouse fibroblasts, CellTiter-Glo (AID 1508586).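 Further: z relative to plate mean and SD of compound and empty wells.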
Setting [3] is: stronger effect = lower value, cell number ratio, induced over uninduced.
Where [4] appears, read: measured here: relative caspase fold change +Dox/-Dox.
Where [5] appears, read: measured here: total cells with miR-34 induction, stronger effect = lower value.
Where [6] appears, read: measured here: total cells without miR-34 induction.
Setting [7] is: MELAS cybrid survival, CellTiter-Glo 48 h, stronger effect = higher value.
Where [8] appears, read: Rieske KO mouse fibroblast survival, CellTiter-Glo 72 h.
Further: test concentration not given here.

Consider `CON=C(C(=O)N[C@@H]1C(=O)N2C(C(=O)O)=C(CSC(=O)c3ccco3)CS[C@H]12)c1csc(N)n1`, for which the values for the fold change in test [1] (setting [3]) and in test [1] (setting [4]) were 0.943 (inactive) and 1.19, respectively. In addition, the cell count in test [1] (setting [5]) turned out to be 9660; in test [1] (setting [6]), 10200. The z-score in test [2] (setting [7]) was -0.295 (inactive); in test [2] (setting [8]), 0.108.
As to `Fc1ccc(C(c2ccc(F)cc2)N2CCN(CC=Cc3ccccc3)CC2)cc1`, the results for the fold change in test [1] (setting [3]) and in test [1] (setting [4]) were 0.899 (inactive) and 0.978, respectively. Further, the figures for the cell count in test [1] (setting [5]) and in test [1] (setting [6]) were 7880 and 8760, respectively. Further, the z-score was -0.335 (inactive) in test [2] (setting [7]) and 0.411 in test [2] (setting [8]).
For the compound `Cc1cc(Nc2nc(NC(C)c3ncc(F)cn3)ncc2Cl)n[nH]1` (stereo unspecified), the fold change is 1.07 (inactive) in test [1] (setting [3]) and 1.17 in test [1] (setting [4]). Besides, the cell count worked out at 1380 in test [1] (setting [5]) and 1290 in test [1] (setting [6]). Moreover, the z-score is 0.54 (inactive) in test [2] (setting [7]) and -3.57 in test [2] (setting [8]).
As for `O=NO`, the results for the fold change in test [1] (setting [3]) and in test [1] (setting [4]) were 0.914 (inactive) and 1.01, respectively. Moreover, the cell count in test [1] (setting [5]) was found to be 8730; in test [1] (setting [6]), 9550. The values for the z-score in test [2] (setting [7]) and in test [2] (setting [8]) were -0.254 (inactive) and -0.15, respectively.
With `COC1CC2CCC(C)[C@](O)(O2)C(=O)C(=O)N2CCCC[C@H]2C(=O)OC(C(C)CC2CCC(n3cnnn3)C(OC)C2)CC(=O)C(C)C=C(C)C(O)C(OC)C(=O)C(C)CC(C)C=CC=CC=C1C` (stereo partly specified), the fold change in test [1] (setting [3]) is 1.13 (inactive); in test [1] (setting [4]), 0.353. The cell count in test [1] (setting [5]) came out at 5100; in test [1] (setting [6]) it was 4500. For the same compound, the figures for the z-score in test [2] (setting [7]) and in test [2] (setting [8]) were 3.99 (active) and 2.04, respectively.
In the case of `Cc1nc(C#Cc2ccnc(Cl)c2)c(C)n1-c1ccc(OC(F)(F)F)cc1`, the fold change in test [1] (setting [3]) is 1.01 (inactive); in test [1] (setting [4]), 0.784. The results for the cell count in test [1] (setting [5]) and in test [1] (setting [6]) were 6890 and 6830, respectively. The values for the z-score in test [2] (setting [7]) and in test [2] (setting [8]) were -0.149 (inactive) and 0.0252, respectively.
Turning to `CCn1cc(NC(=S)Nc2cc(Cl)ccc2OC)c(C(N)=O)n1`, the fold change was 0.929 (inactive) in test [1] (setting [3]) and 0.479 in test [1] (setting [4]). In addition, the cell count turned out to be 8480 in test [1] (setting [5]) and 9130 in test [1] (setting [6]). The z-score was -0.357 (inactive) in test [2] (setting [7]) and 0.0626 in test [2] (setting [8]).
`COc1ccc(S(=O)(=O)N(C(C)=O)c2ccccc2C=Cc2cc[n+]([O-])cc2)cc1`: the fold change was 1.18 (inactive) in test [1] (setting [3]) and 0.723 in test [1] (setting [4]). Also, the cell count in test [1] (setting [5]) stood at 1240; in test [1] (setting [6]), 1050. Further, the figures for the z-score in test [2] (setting [7]) and in test [2] (setting [8]) were 0.938 (inactive) and -0.247, respectively.
Regarding `CCC1OC(=O)CC(O)C(C)C(OC2OC(C)C(O)C(N(C)C)C2O)C(CCN2CC(C)CC(C)C2)CC(C)C(=O)C=CC(C)=CC1COC1OC(C)C(O)C(OC)C1OC` (stereo unspecified), the fold change was 0.924 (inactive) in test [1] (setting [3]) and 0.808 in test [1] (setting [4]). The cell count in test [1] (setting [5]) was found to be 8240; in test [1] (setting [6]) it was 8920. Further, the values for the z-score in test [2] (setting [7]) and in test [2] (setting [8]) were -0.194 (inactive) and -0.165, respectively.
As to `CN1CCN(S(=O)(=O)c2ccc(-c3cnc(N)c(C(=O)Nc4cccnc4)n3)cc2)CC1`, the fold change in test [1] (setting [3]) was 0.893 (inactive); in test [1] (setting [4]), 0.445. Further, the cell count in test [1] (setting [5]) was 2390; in test [1] (setting [6]), 2680. The z-score in test [2] (setting [7]) is 0.891 (inactive); in test [2] (setting [8]), -1.29.
Regarding `COc1ccc2cc1Oc1ccc(cc1)C[C@@H]1c3c(cc4c(c3Oc3cc5c(cc3OC)CCN(C)[C@@H]5C2)OCO4)CCN1C`, the figures for the fold change in test [1] (setting [3]) and in test [1] (setting [4]) were 0.966 (inactive) and 1.15, respectively. Also, the cell count is 4290 in test [1] (setting [5]) and 4440 in test [1] (setting [6]). In addition, the z-score in test [2] (setting [7]) was -0.206 (inactive); in test [2] (setting [8]), -0.161.
As to `CCC1C(=O)N(C)c2cnc(Nc3ccc(C(=O)NC4CCC(N5CCN(CC6CC6)CC5)CC4)cc3OC)nc2N1C(C)C` (stereo unspecified), the figures for the fold change in test [1] (setting [3]) and in test [1] (setting [4]) were 1.2 (inactive) and 0.875, respectively. Besides, the cell count in test [1] (setting [5]) was determined as 1460; in test [1] (setting [6]), 1210. Also, the values for the z-score in test [2] (setting [7]) and in test [2] (setting [8]) were 6.19 (active) and -4.08, respectively.
For `OCC(O)C(O)CO` (stereo unspecified), the fold change in test [1] (setting [3]) was 0.967 (inactive); in test [1] (setting [4]), 0.463. Moreover, the cell count in test [1] (setting [5]) is 8430; in test [1] (setting [6]), 8720. The z-score was -0.193 (inactive) in test [2] (setting [7]) and -0.162 in test [2] (setting [8]).
`CC1(C)C=C(CN2CC(=Cc3ccc(F)cc3)C(=O)C(=Cc3ccc(F)cc3)C2)C(C)(C)N1O`: the fold change in test [1] (setting [3]) was 0.876 (inactive); in test [1] (setting [4]) it was 0.446. Further, the cell count is 6830 in test [1] (setting [5]) and 7800 in test [1] (setting [6]). Besides, the z-score was -0.493 (inactive) in test [2] (setting [7]) and -2.15 in test [2] (setting [8]).
Regarding `COC(c1ccccc1)(c1ccccc1)C(Oc1nc(C)cc(C)n1)C(=O)O` (stereo unspecified), the fold change is 0.951 (inactive) in test [1] (setting [3]) and 0.955 in test [1] (setting [4]). Besides, the values for the cell count in test [1] (setting [5]) and in test [1] (setting [6]) were 7820 and 8220, respectively. Also, the z-score in test [2] (setting [7]) is -0.106 (inactive) and 0.539 (inactive); in test [2] (setting [8]), 0.0441 and -0.167.
`O=C(Oc1cc(S(=O)(=O)c2ccccc2)ccc1[N+](=O)[O-])c1ccc(Cl)cc1`: the fold change in test [1] (setting [3]) is 0.897 (inactive); in test [1] (setting [4]), 0.914. Besides, the values for the cell count in test [1] (setting [5]) and in test [1] (setting [6]) were 8540 and 9520, respectively. Further, the z-score in test [2] (setting [7]) was -0.507 (inactive); in test [2] (setting [8]), -2.16.
In the case of `CC(=O)C1CC[C@H]2[C@@H]3CCC4=CC(=O)CC[C@]4(C)[C@@H]3CC[C@]12C` (stereo partly specified), the fold change in test [1] (setting [3]) was 0.844 (inactive); in test [1] (setting [4]) it was 1.47. The cell count in test [1] (setting [5]) was found to be 7050; in test [1] (setting [6]), 8360. The figures for the z-score in test [2] (setting [7]) and in test [2] (setting [8]) were -0.493 (inactive) and -0.487, respectively.
Regarding `CCC1OC(=O)C(C)C(OC2C[C@@](C)(OC)C(O)C(C)O2)C(C)C(OC2OC(C)CC(N(C)C)C2O)[C@](C)(O)CC(C)CN(C)C(C)C(O)[C@]1(C)O` (stereo partly specified), the fold change is 0.925 (inactive) in test [1] (setting [3]) and 0.82 in test [1] (setting [4]). The figures for the cell count in test [1] (setting [5]) and in test [1] (setting [6]) were 8110 and 8770, respectively. Besides, the z-score is -0.213 (inactive) in test [2] (setting [7]) and 0.708 in test [2] (setting [8]).
For the compound `CCc1cccc2c3c([nH]c12)[C@](CC)(CC(=O)O)OCC3`, the fold change was 0.926 (inactive) in test [1] (setting [3]) and 0.786 in test [1] (setting [4]). Further, the figures for the cell count in test [1] (setting [5]) and in test [1] (setting [6]) were 7980 and 8620, respectively. In addition, the figures for the z-score in test [2] (setting [7]) and in test [2] (setting [8]) were -0.475 (inactive) and -0.00521, respectively.
For the compound `COC(=O)C1C(OC)C(OC(=O)c2cc(OC)c(OC)c(OC)c2)C[C@@H]2CN3CCc4c([nH]c5cc(OC)ccc45)[C@H]3C[C@H]12` (stereo partly specified), the fold change was 0.925 (inactive) in test [1] (setting [3]) and 0.845 in test [1] (setting [4]). Also, the cell count came out at 7190 in test [1] (setting [5]) and 7770 in test [1] (setting [6]). The figures for the z-score in test [2] (setting [7]) and in test [2] (setting [8]) were -0.484 (inactive) and 0.995, respectively.
Take `CCN1CC(C)n2c(c(O)c3c(=O)n(Cc4ccc(F)c(Cl)c4)nc(C(=O)NC)c32)C1=O` (stereo unspecified): the fold change in test [1] (setting [3]) is 1.07 (inactive); in test [1] (setting [4]), 0.451. Moreover, the cell count in test [1] (setting [5]) stood at 7640; in test [1] (setting [6]), 7150. The z-score is -0.423 (inactive) in test [2] (setting [7]) and 0.325 in test [2] (setting [8]).
